Measured values taken from article PMC6792352, “Limited Chemical Structural Diversity Found to Modulate Thyroid Hormone Receptor in the Tox21 Chemical Library” (Environmental Health Perspectives, 2019).
Where a name gives a salt, the structure may show the parent alone.

system: thyroid hormone receptor (endogenous TRα and TRβ); design: species or system GH3-TRE-Luc (rat pituitary); GH3-TRE-Luc luciferase reporter, antagonist mode against 1 nM T3, loss of signal, qHTS; conditions: read-out: Average AC50 (uM) GH3-TRE-Antag, antagonist mode, 1 nM T3, no GH3 cytotoxicity hit

| Structure (SMILES) | AC50 [µM] |
| --- | --- |
| CC/C=C\CCOC(=O)c1ccccc1 [(3Z)-Hex-3-en-1-yl benzoate] | 73.9 |
| C=CCNC1=C2C[C@@H](C)C[C@H](OC)[C@H](O)[C@@H](C)/C=C(\C)[C@H](OC(N)=O)[C@@H](OC)/C=C\C=C(/C)C(=O)NC(=CC1=O)C2=O [Tanespimycin] | 0.306 |
| Cc1cc(C(C)(C)C)cc(C)c1CC1=NCCN1 [Xylometazoline hydrochloride] | 11 |
| N=C(N)NC(=N)NCCc1ccccc1 [Phenformin hydrochloride] | > 20 |
| O=C(Nc1ccccc1-c1ccc(Cl)cc1)c1cccnc1Cl [Boscalid] | > 100 |
| Cc1cc(C(C)(C)c2ccc(O)c(C)c2)ccc1O [3,3'-Dimethylbisphenol A] | 33.1 |
| OC1CCCCCCCCCCC1 [Cyclododecanol] | 47.7 |
| S=C(NC1CCCCC1)NC1CCCCC1 [N,N'-Dicyclohexylthiourea] | 58.2 |
| Oc1cc(Cl)cc(Cl)c1Cl [2,3,5-Trichlorophenol] | 57 |
| O=C(O)c1cc(Oc2ccc(C(F)(F)F)cc2Cl)ccc1[N+](=O)[O-] [Acifluorfen] | 71.8 |
| O=C(O)c1ccccc1Nc1cccc(C(F)(F)F)c1 [Flufenamic acid] | 29.6 |
| C#C[C@]1(O)CC[C@H]2[C@@H]3CCC4=CC(=O)CC[C@]4(C)[C@H]3CC[C@@]21C [Ethisterone] | 7.79 |
| CSC1=N[C@@](C)(c2ccccc2)C(=O)N1Nc1ccccc1 [Fenamidone] | 6.3 |
| CCCCCCCCCCCCCCC[C@H](O)[C@@H](N)CO [Safingol] | 27.1 |
| CCC1(C2=NCCN2)Cc2ccccc2O1 (stereo not drawn) [Efaroxan] | 45.2 |
| O=C(/C=C/C=C/c1ccc2c(c1)OCO2)N1CCCCC1 [Piperine] | 73.5 |
| CCCCCCCCCC=CCC1CC(=O)OC1=O (stereo not drawn) [(2-Dodecenyl)succinic anhydride] | 74.5 |
| Oc1ccccc1/C=N/Cc1ccccc1 [Norletimol] | > 50 |
| O=C(N[C@@H]1N=C(c2ccccc2F)c2cccc3c2N(CC3)C1=O)c1cc2ccccc2[nH]1 [N-[(3R)-1-(2-Fluorophenyl)-4-oxo-3,4,6,7-tetrahydro[1,4]diazepino[6,7,1-hi]indol-3-yl]-1H-indole-2-carboxamide] | 5.69 |
| CCCc1c(OCCCCc2nnn[nH]2)ccc(C(C)=O)c1O [Tomelukast] | 49.2 |
| N=c1c[n+](N2CCOCC2)[n-]o1 [3-Morpholinosydnonimine hydrochloride] | 52.1 |
| CC(=O)C(Cl)C(=O)N(C)C (stereo not drawn) [2-Chloro-N,N-dimethyl-3-oxobutanamide] | 90.4 |
| C=CCCCCCCCCC=O [Undec-10-enal] | 75.3 |
| CC(=O)O[C@]1(C(C)=O)CC[C@H]2[C@@H]3C[C@H](C)C4=CC(=O)CC[C@]4(C)[C@H]3CC[C@@]21C [Medroxyprogesterone acetate] | 28 |
